Assay results from PubChem BioAssay AID1259343 (VanderVen Lab, College of Veterinary Medicine, Cornell …, 2017).
The campaign covered roughly 6,200 compounds. About 2,900 (47%) were called active. The set was probably picked from earlier hits. The list shows a part of the results. A number with no mark means an inactive call. Rule as the data show it: active = inhibition above about 50%; inactive = the rest.

Test: Mycobacterium tuberculosis growth inhibition, primary screen (AID 1259343)
Settings: inhibition: at 10 µM, active compounds read high; outcome: 10 uM

Structure (SMILES)	inhibition
CCCCn1c(C2CCCCC2)nc2oc3ccccc3c(=O)c2c1=O	-33.2%
Fc1ccc(C2=CC(c3ccc4c(c3)OCO4)n3nc(C(F)(F)F)nc3N2)cc1 (centres undefined)	74.3% (active)
O=c1ccc(-c2ccc(F)cc2)nn1Cc1cccc(C(F)(F)F)c1	35.1%
COC(=O)c1ccc(C=CC(=O)c2ccc(OC)cc2)cc1	47.6%
Cc1nc(Cc2noc(CC3CC4CCC3C4)n2)no1 (centres undefined)	66.8% (active)
O=C(NCC(F)(F)F)c1cccc(Oc2ccccc2)c1	74.4% (active)
NNc1ccc2c(Cl)cc(Cl)c(O)c2n1	99.5% (active)
CC(c1nnc(-c2ccccc2)o1)N(C)CC12CC3CC(CC(C3)C1)C2 (centres undefined)	-23%
CCc1ccc(N2C(=O)C3N=NN(Cc4nc(-c5cccc(Cl)c5)oc4C)C3C2=O)cc1 (centres undefined)	83.4% (active)
Cc1cc(C(=O)Nc2ccc3c(c2)OC2(CCCC2)O3)c(C)o1	56% (active)
CN=c1scc(-c2cccc(Br)c2)n1N=Cc1cccc(O)c1O	17.2%
O=C(CN1CCN(C(=O)C2CCCO2)CC1)Nc1ccc(-c2ccccc2)cc1 (centres undefined)	4.56%
O=C(CCc1ccc(O)cc1)c1c(O)cc(O)cc1O	93.3% (active)
CCn1c(O)c(C(C)=Nc2ccnn2C2CCCCC2)c(=O)n(CC)c1=S	100% (active)
COc1ccc(OCCCCOc2ccccc2F)cc1	57.2% (active)
CCN1CCc2c(sc(NC(=O)c3cccs3)c2-c2nc3ccccc3s2)C1	52% (active)
CCN(c1ccc(C(=O)Nc2ccncc2)cc1)C(C)C	8.43%
Cc1ccc(C(=O)OC(C)CN2CCN(C)CC2)cc1 (centres undefined)	-10.1%
Fc1ccc(-c2cnc(CSc3nnnn3C3CC3)o2)cc1	8.58%
O=C(COCc1ccccc1)N(Cc1ccccc1)Cc1nc2cc(Cl)ccc2o1	-20.6%
Cc1ccc(S(=O)(=O)CC(=O)Nc2sc3c(c2-c2nc4ccccc4s2)CCN(C)C3)cc1	-29.9%
N#Cc1ccc(C2C=C(c3ccc(Br)cc3)Nc3nc(C(F)(F)F)nn32)cc1 (centres undefined)	90.9% (active)

Structure (SMILES)	inhibition
Nc1cccc(-c2cc(Nc3ccc(Oc4ccccc4)cc3)ncn2)c1	9.35%
O=C(O)C1Nc2c(Cl)cc(Cl)cc2C2C=CCC12 (centres undefined)	101% (active)
Oc1c(N=Nc2ccc3c(c2)OCCO3)sc2ccccc12	38.8%
CCCCNC(=S)NN=Cc1ccc(C)s1	71% (active)
Cc1[nH]n2c(=O)cc(C(C)C)nc2c1-c1ccccc1	100% (active)
COc1ccc(-c2csc(NCc3ccco3)n2)cc1	70.6% (active)
CCCCCCSc1nnc2nc(C)cc(C)n12	58.4% (active)
COc1ccc(OCCCCOc2ccccc2OC)cc1	97.5% (active)
CN(C(=O)CN1CCC(c2cc3ccccc3[nH]2)CC1)C1CC1	-6.34%
CC(C)(C)c1csc(-c2cccc(OCC(N)=O)c2)n1	35.2%
COc1ccc(CC(=O)N2CCC(c3nc(-c4ccc(Cl)cc4F)no3)CC2)cc1	89% (active)
Cc1ccc(S(=O)(=O)CCC(=O)Nc2ccc(C)c(C)c2)cc1	68% (active)
c1ncc(-c2ccc(NCC3CCOCC3)cc2)o1	35.5%
O=C(NCCc1ccc(O)cc1)Nc1cccc2c1CCCC2	7.1%
Brc1ccccc1C1N=C(c2ccccc2)NO1 (centres undefined)	67.1% (active)
O=C(O)c1cnc(Nc2ccc(F)c(F)c2)c(Cl)c1	30.5%
OC(c1ccccc1)c1nc(/C=C/c2ccccc2)cs1 (centres undefined)	47.4%
Cc1ccc(SCC(=O)NC23CC4CC(CC(C4)C2)C3)cc1C	-43.9%
Cc1ccc(OCc2cc(C(=O)NCc3nc4ccccc4s3)no2)cc1C	92.1% (active)
Cc1ccccc1CNCc1cn(-c2ccccc2)nc1-c1ccc2c(c1)OCO2	60.9% (active)
OCC#CCSc1nnc(-c2cccc(Br)c2)o1	-10.9%
Oc1ccc(Nc2nc(N3CCCC3)c3ccccc3n2)cc1	83.1% (active)

Structure (SMILES)	inhibition
O=S(=O)(Nc1ccc(Br)cc1)c1ccc(F)cc1	36.6%
CCn1c(=S)[nH]c2scc(-c3cccs3)c2c1=O	98.8% (active)
Cc1ccc(CNc2nccn(-c3cc(C)cc(C)c3)c2=O)cc1	53.9% (active)
Cc1ccccc1Cn1nc(-c2ccc3c(c2)OCO3)ccc1=O	91.3% (active)
CN(C)P(=Nc1ccc([N+](=O)[O-])cc1Br)(N(C)C)C(C)(C)C	11%
COc1ccc(C2c3cccn3CCN2C(=O)Nc2cccs2)cc1 (centres undefined)	-1.32%
c1ccc(OCc2noc(COc3ccc4ncccc4c3)n2)cc1	64.9% (active)
COc1ccc(NC(=S)Nc2ccc3cn[nH]c3c2)cc1	68.9% (active)
O=C(NS(=O)(=O)c1ccccc1)c1cccc(Cl)c1	88.3% (active)
Cc1ccc(S(=O)(=O)NC(=O)c2ccccc2)cc1C(C)C	72.5% (active)
N#Cc1cccc(COc2ccc(NC(=O)C3CCCO3)cc2F)c1 (centres undefined)	91.9% (active)
COc1ccccc1OCC(=O)N1CCC(Oc2nc3c(C)cccc3s2)CC1	20.8%
CONC(=O)c1oc2c(ccc3ccccc32)c1C	21.5%
Cc1ccc(OP(N)(=O)Oc2ccc(C)cc2)cc1	-4.77%
CCCCS(=O)(=O)N(C)Cc1ccc(-c2ccc(Br)cc2)o1	83.2% (active)
Cc1ccc(NC(=O)c2ccc(S(N)(=O)=O)c(C)c2)cc1C	31.7%
Cc1ccc(NC(=O)N2CCN(CCCOC(c3ccc(Cl)cc3)c3ccc(Cl)cc3)CC2)cc1	-2.85%
CCOC(=O)/C=C/c1c([N+](=O)[O-])sc(Br)c1Br	103% (active)
Cc1cnc(NC(=O)C2=C(O)c3ccccc3S(=O)(=O)N2C)s1	34.9%
O=c1ccc(-c2cccc(Br)c2)nn1Cc1ccc(F)cc1	8.75%
O=C(NCc1ccccn1)Nc1cc(F)c(N2CCCC2)c(F)c1	38.7%
O=C(O)COc1ccc2cc(Br)ccc2c1	78.5% (active)

Structure (SMILES)	inhibition
O=S(=O)(c1cccc(Br)c1)N1CCCN(c2ncc(C(F)(F)F)cc2Cl)CC1	45%
Cc1ccc(C(=O)N2CCCN(C(=O)OC(C)(C)C)CC2)cc1S(C)(=O)=O	74.7% (active)
CN(Cc1ccccc1C(F)(F)F)c1ncc(C(N)=O)cc1Cl	39.2%
CC(C)(C)c1ccc(C=NOCc2ccc([N+](=O)[O-])cc2)cc1	-20.2%
Clc1cccc(-n2ncc3c(N4CCNCC4)nc(Cc4ccccc4)nc32)c1	65.1% (active)
CCc1ccc(CN(C)C(=O)c2cc(COc3cncc(Cl)c3)on2)cc1	inactive
O=c1[nH]c(O)c(N=Nc2ccc(SC(F)F)cc2)c(=O)[nH]1	84% (active)
O=S(=O)(NCC1(c2ccccc2)CC1)N1CCCCCC1	16.5%
O=C(Nc1nc2c(s1)CCc1ccccc1-2)C1CC1	64% (active)
CCc1ccc(-c2csc(N)n2)s1	76.7% (active)
Cc1ccc(N2CCN(C(=O)C34CC5CC(CC(C5)C3)C4)CC2)cc1Cl	10.8%
O[C@@H]1CNCC[C@H]1CNCc1cccc(Oc2cccc(C(F)(F)F)c2)c1	9.4%
O=C(NC1CC1)N1CCN(Cc2ccc(-c3ccccc3F)s2)CC1	97.6% (active)
O=S(=O)(C1=Cc2ccccc2CC1)N1CCC2CCCCC2C1 (centres undefined)	21.1%
C=CCc1ccc(OCCCCn2cnc3ccccc32)c(OC)c1	61.1% (active)
O=C(c1csc(COc2ccc(F)cc2F)n1)N1CCCC1	-0.05%
CCCc1cc(=O)[nH]c(-n2nc(C)cc2NC(=O)c2ccco2)n1	100% (active)
Brc1cc2c(cc1CSc1nnc(-c3ccccc3)o1)OCO2	-11.5%
Oc1ccc(Cl)cc1Sc1cc(Cl)ccc1O	101% (active)
Cc1cc(=O)[nH]c(-n2nc(C)cc2NC(=O)c2snnc2C)n1	99.6% (active)
CCc1ccc(NC(=O)c2ccc(CN3CCCC3=O)cc2)cc1	73.2% (active)
CCCC(CCC)=NNc1ncnc2sc(C)c(C)c12	96.3% (active)

Structure (SMILES)	inhibition
O=C(COc1ccc(F)cc1)NCc1csc(Br)c1	-34.9%
c1ccc(-c2cc(Sc3nnc(-c4ccncc4)o3)n3ncnc3n2)cc1	102% (active)
COc1ccc(-c2nn3c(nc2=O)-c2ccccc2NC3C(C)C)cc1 (centres undefined)	inactive
Cc1cc2c(=O)n(Cc3ccco3)c(SCC(=O)c3cccs3)nc2s1	85.2% (active)
N#Cc1ccc(-c2ccc(OCC(=O)c3ccc4c(c3)CC(=O)N4)cc2)cc1	39.1%
O=S(=O)(NC1CCCCCC1)c1ccc(Cl)cc1	76.5% (active)
c1cncc(-c2nc(NC3CCCCCCC3)c3ccccc3n2)c1	39.2%
Cc1ccc(-n2ccnc(NCC(C)c3ccccc3)c2=O)cc1C (centres undefined)	68.9% (active)
O=C(NN=Cc1ccc(O)cc1)c1cc(-c2ccc(Cl)cc2Cl)n[nH]1	85.8% (active)
FC(F)(F)c1cc(-c2ccc(Cl)cc2)nc(-n2cccn2)n1	61.6% (active)
CCc1ccc(CN(C)Cc2nc(COc3ccccc3)no2)nc1	93.7% (active)
CC1CCc2c(sc3nc[nH]c(=S)c23)C1 (centres undefined)	2.8%
COc1c(Br)cc(Cl)cc1S(=O)(=O)NCCc1ccccc1	18%
CCCCc1nnc(NC(=O)C2Cc3ccccc3S2)s1 (centres undefined)	54.4% (active)
Cc1cccc(-n2cc(CNCc3ccc(C)o3)c(-c3cccc(F)c3)n2)c1	46.5%
Nc1cccc2c(Oc3ccc([N+](=O)[O-])cc3)cccc12	68.4% (active)
CCCCc1ccc(NC(=O)CNc2ccccc2C(C)=O)cc1	90.7% (active)
COc1ccc(-c2cc(C(=O)NC3CC3)c(C)n2-c2cccc(OC)c2)cc1	-5.91%
CCN(CC)[P+](N(C)Cc1ccco1)(N(CC)CC)N(CC)CC	30.8%
COc1ccc2cc(C=C3COc4ccccc4C3=O)ccc2c1	-0.42%
CCc1nnc(NC(=O)c2ccc(O)c(Cl)c2)s1	81.3% (active)
